Results published in PubChem BioAssay (Tox21).
Records with an inconclusive call do not appear. Activity calls are given as the source filed them. Unless noted, the call rests on the fitted dose curve.

Columns and labels:
[1] = qHTS assay to identify small molecule agonists of the vitamin D receptor (VDR) signaling pathway - cell viability counter screen (AID 743224; active means well fitted curve in the direction sought with a large enough effect in the repeat runs; an effect the other way counts as inactive or inconclusive; further: series mostly up to about 63 µM; on the % scale 0 is the no-effect control and ±100 the full control effect; nearly all actives have a fitted effect of over 50% in size)
In short: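 Luminescence from CellTiter-Glo, read after 30 min at room temperature, reports viability of VDR-bla cells treated with compounds for 16 h at 37C in the wells used for the beta-lactamase FRET read.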

[2] = qHTS assay to identify small molecule agonists of the NFkB signaling pathway (AID 1159509; active means well fitted curve in the direction sought with a large enough effect in the signal ratio in the repeat runs, not every such curve was filed as active; the % refers to the signal ratio; further: series mostly up to about 61 µM; on the % scale 0 is the no-effect control and ±100 the full control effect)
In short: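 After overnight attachment, reporter cells received test compounds, DMSO or positive controls and were incubated 5 hr at 37 C. FRET substrate was then added for 1.5 hr at room temperature before dual-emission fluorescence reading.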

[3] = qHTS assay to identify small molecule agonists of the NFkB signaling pathway - cell viability counter screen (AID 1159515); further: series mostly up to about 61 µM; on the % scale 0 is the no-effect control and ±100 the full control effect; nearly all actives have a fitted effect of over 55% in size
In short: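 Luminescence from CellTiter-Glo (30 min, room temperature) gives viability, measured in the same wells as the beta-lactamase reporter read. Cells were NFkB-bla ME-180, 2,000 per well, treated 5 hr with compounds.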

[4] = qHTS assay to identify small molecule agonists of the endoplasmic reticulum stress response signaling pathway (AID 1159516; active means well fitted activation curve with a large enough effect in the signal ratio in the repeat runs, not every such curve was filed as active; the % refers to the signal ratio; further: on the % scale 0 is the no-effect control and ±100 the full control effect)
In short: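 Read-out is beta-lactamase cleavage of a FRET substrate (405 nm excitation; 460 and 530 nm emissions) in ESRE-bla HeLa cells after a 5 hr compound exposure at 37 C. Substrate incubation ran 2 hr at room temperature.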

[5] = qHTS assay to identify small molecule agonists of the endoplasmic reticulum stress response signaling pathway - cell viability counter screen (AID 1159517);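 further: HeLa cells carrying an ER stress response element beta-lactamase reporter; series mostly up to about 61 µM; on the % scale 0 is the no-effect control and ±100 the full control effect; nearly all actives have a fitted effect of over 50% in size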
In short: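 Luminescence readout: CellTiter-Glo, 30 min RT, same wells as the ESRE-bla reporter read. HeLa ESRE-bla, 1,500 cells/well, o/n 37 C; cpd 5 hr 37 C/5% CO2.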

[6] = qHTS assay to identify small molecule antagonists of the retinoid-related orphan receptor gamma (ROR-gamma) signaling pathway - cell viability counter screen (AID 1159520; active means well fitted curve in the direction sought with a large enough effect in the repeat runs; an effect the other way counts as inactive or inconclusive; further: on the % scale 0 is the no-effect control and ±100 the full control effect; nearly all actives have a fitted effect of over 50% in size)
In short: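 Tet-on ROR gamma CHO cells (1,000/well) were plated 4 hr, given compounds in DMSO for 2 hr at 37 C, then induced with 1 uM final doxycycline for 16 hr. Viability was read as ATP by CellTiter-Glo luminescence after 30 min.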

[7] = biological target: Nuclear receptor ROR-gamma (Homo sapiens) (UniProt P51449); test: qHTS assay to identify small molecule antagonists of the retinoid-related orphan receptor gamma (ROR-gamma) signaling pathway (AID 1159521; active means well fitted curve in the direction sought with a large enough effect in the repeat runs; an effect the other way counts as inactive or inconclusive;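 further: CHO cells with doxycycline inducible ROR-gamma driving an RORE luciferase reporter; top concentration of the series differs between compounds; on the % scale 0 is the no-effect control and ±100 the full control effect; nearly all actives have a fitted effect of over 50% in size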)
In short: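 Tet-on ROR-gamma CHO cells with ROR response element-luciferase reporter; compounds added 2 hr before 1 uM doxycycline induction, then 16 hr at 37 C. Antagonism scored as decreased ONE-Glo luminescence.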

[8] = qHTS assay to identify small molecule agonists of the AP-1 signaling pathway - cell viability counter screen (AID 1159525); further: nearly all actives have a fitted effect of over 55% in size
In short: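 ME-180 AP-1-bla, 2500 cells/well, Opti-MEM + 0.5% dialyzed FBS; overnight 37 °C; cpd 15-pt titration, 5 h 37 °C; CellTiter-Glo 30 min RT; luminescence read; normalised to TOAB and DMSO controls.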

[9] = qHTS assay to identify small molecule agonists of the AP-1 signaling pathway (AID 1159526); further: on the % scale 0 is the no-effect control and ±100 the full control effect
[10] = qHTS assay to identify small molecule antagonists of the vitamin D receptor (VDR) signaling pathway - cell viability counter screen (AID 743225; active means well fitted curve in the direction sought with a large enough effect in the repeat runs; an effect the other way counts as inactive or inconclusive)
In short: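 VDR-UAS-bla HEK 293T cells were plated and incubated 4 h at 37C, then dosed with compound plus 3 nM (final) 1-alpha,25-dihydroxyvitamin D3 for 16 h. After the 2 h beta-lactamase read, viability in the same wells was read as CellTiter-Glo luminescence after 30 min at room temperature.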

CC(S)C(=O)NCC(=O)O (stereo not drawn)
inactive: Potency [1] | outcome [2] | outcome [3] | outcome [4] | Potency [5] | outcome [6] | outcome [7] | outcome [8] | outcome [9]

COc1ccc(-c2cc(=O)c3c(O)cc(O[C@@H]4O[C@H](CO[C@@H]5O[C@@H](C)[C@H](O)[C@@H](O)[C@H]5O)[C@@H](O)[C@H](O)[C@H]4O)cc3o2)cc1O
inactive: Potency [1] | outcome [2] | outcome [3] | outcome [4] | Potency [5] | outcome [6] | outcome [7] | outcome [8] | outcome [9]

OCCCCC(O)CO (stereo not drawn)
inactive: Potency [1] | outcome [2] | outcome [3] | outcome [4] | Potency [5] | outcome [6] | outcome [7] | outcome [8] | outcome [9]

CC(=O)c1sc(C)nc1C
inactive: outcome [2] | outcome [3] | outcome [4] | Potency [5] | outcome [6] | outcome [7] | outcome [8] | outcome [9]

CCOC(=O)/C=C/c1ccccc1
inactive: outcome [2] | outcome [3] | outcome [4] | Potency [5] | outcome [6] | outcome [7] | outcome [8] | outcome [9]

CCCCCCCCOS(=O)(=O)O
inactive: Potency [1] | outcome [2] | outcome [3] | outcome [4] | Potency [5] | outcome [6] | outcome [7] | outcome [8] | outcome [9]

CCCCNC1CC(C)(C)NC(C)(C)C1
inactive: Potency [1] | outcome [2] | outcome [3] | outcome [4] | Potency [5] | outcome [6] | outcome [7] | outcome [8] | outcome [9]

O=C(NCC(O)CO)c1c(I)c(C(=O)NCC(O)CO)c(I)c(N(CCO)C(=O)CO)c1I (stereo not drawn)
inactive: Potency [1] | outcome [2] | outcome [3] | outcome [4] | Potency [5] | outcome [6] | outcome [7] | outcome [8] | outcome [9]

O=C1c2ccccc2C(=O)N1CCl
inactive: Potency [1] | outcome [2] | outcome [3] | outcome [4] | Potency [5] | outcome [6] | outcome [7] | outcome [8] | outcome [9]

O=C(O)Cc1cn(-c2ccccc2)nc1-c1ccc(Cl)cc1
inactive: Potency [1] | outcome [2] | outcome [3] | outcome [4] | Potency [5] | outcome [6] | outcome [7] | outcome [8] | outcome [9]

O=C1c2ccccc2C(=O)c2cc(S(=O)(=O)O)ccc21
inactive: Potency [1] | outcome [2] | outcome [3] | outcome [4] | Potency [5] | outcome [6] | outcome [7] | outcome [8] | outcome [9]

CCCN1C[C@H](CSC)C[C@@H]2c3cccc4[nH]cc(c34)C[C@H]21
inactive: outcome [2] | outcome [3] | outcome [4] | Potency [5] | outcome [6] | outcome [7] | outcome [8] | outcome [9]

COc1ccc(Br)c(C)c1
inactive: Potency [1] | outcome [2] | outcome [3] | outcome [4] | Potency [5] | outcome [6] | outcome [7] | outcome [8] | outcome [9]

C=C(C)C(=O)OCCOP(=O)(O)OCCOC(=O)C(=C)C
inactive: Potency [1] | outcome [2] | outcome [3] | outcome [4] | Potency [5] | outcome [6] | outcome [7] | outcome [8] | outcome [9]

COc1cc2c(cc1OC)C(=O)CC2
inactive: Potency [1] | outcome [10] | outcome [2] | outcome [3] | outcome [4] | Potency [5] | outcome [6] | outcome [7] | outcome [8] | outcome [9]

Oc1cn2c(n1)Nc1ccc(Cl)c(Cl)c1C2
inactive: Potency [1] | outcome [10] | outcome [2] | outcome [3] | outcome [4] | Potency [5] | activity, negative = cytotoxicity [6] -0.0979% [at 19 µM] | activity change, negative = inhibition [7] 0.185% [at 19 µM] | viability change, negative = cytotoxic [8] -0.119% [at 15.8 µM] | activation [9] 0.89% [at 15.8 µM]

CCC(C)NC(N)=O (stereo not drawn)
inactive: Potency [1] | outcome [10] | outcome [2] | outcome [3] | outcome [4] | Potency [5] | outcome [6] | outcome [7] | outcome [8] | outcome [9]

CC(=O)Nc1ccc(S(=O)(=O)Nc2ccc([N+](=O)[O-])cc2)cc1
inactive: Potency [1] | outcome [10] | outcome [2] | outcome [3] | outcome [4] | Potency [5] | outcome [6] | outcome [7] | outcome [8] | outcome [9]

CCCCNc1ccc(C(=O)OCCN(C)C)cc1
inactive: Potency [1] | outcome [10] | outcome [2] | outcome [3] | outcome [4] | Potency [5] | outcome [6] | outcome [7] | outcome [8] | outcome [9]

CC1COc2ccccc2N1 (stereo not drawn)
inactive: Potency [1] | outcome [10] | outcome [2] | outcome [3] | outcome [4] | Potency [5] | outcome [6] | outcome [7] | outcome [8] | outcome [9]

COc1ccc2c(c1)C(=O)N(CCc1ccc(S(=O)(=O)NC(=O)NC3CCCCC3)cc1)C(=O)C2(C)C
inactive: Potency [1] | outcome [10] | outcome [2] | outcome [3] | outcome [4] | Potency [5] | outcome [6] | outcome [7] | outcome [8] | outcome [9]

CNC(=O)[C@H]1O[C@@H](n2cnc3c(NCc4cc(Cl)ccc4OCc4cc(C)no4)ncnc32)[C@H](O)[C@@H]1N
inactive: Potency [1] | outcome [10] | outcome [2] | outcome [3] | outcome [4] | Potency [5] | outcome [6] | outcome [7] | outcome [8] | outcome [9]

CN1CCN(CC(=O)N2c3ccccc3C(=O)Nc3cccnc32)CC1
inactive: activity change, negative = cytotoxicity [1] 0.894% [at 5.95 µM] | viability change, negative = cytotoxic [10] -0.964% [at 6.95 µM] | activation [2] -0.0785% [at 6.95 µM] | activity, negative = cytotoxic [3] 1.12% [at 6.95 µM] | activation [4] -0.546% [at 6.95 µM] | activity change, negative = cytotoxicity [5] -3.52% [at 6.95 µM] | activity, negative = cytotoxicity [6] 3.19% [at 8.39 µM] | activity change, negative = inhibition [7] 14.7% [at 8.39 µM] | viability change, negative = cytotoxic [8] 2.29% [at 6.97 µM] | activation [9] -1.4% [at 6.97 µM]
